Source: PubChem BioAssay AID1117290 (Broad Institute, 2014)
Potency and affinity values are given separately. Unmarked numbers belong to inactive results. Active and inactive are the calls of the source.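 How the source made its calls: active means every replicate test called active, each showing a drop in signal with a fitted potency within twice the top tested dose; inconclusive means tests disagree, or fits are weak, flat midrange or poor; inactive means every test flat, rising or fitted past the limit.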

Assay: A549 cell cytotoxicity, dose response, cytotoxicity control, CellTiter-Glo luminescence, dry powder, set 18 (AID 1117290)
Conditions: A549 viability, CellTiter-Glo ATP luminescence, 72 h; series mostly up to 26 µM; activity change, negative = cytotoxicity: at the top concentration

Row | Compound | outcome | activity change, negative = cytotoxicity
1 | COc1ccc(C(=O)O)cc1S(=O)(=O)Nc1cc(C(F)(F)F)ccc1N1CCCCC1 | inactive | –
2 | Cn1cnc(S(=O)(=O)Nc2cc(C(F)(F)F)ccc2N2CCCCC2)c1 | – | 17.9%
3 | CC(=O)N1CCN(C(=O)C2(NC(=O)Nc3ccc(C(F)(F)F)cc3)CCCC2)CC1 | – | -19.7%
4 | NC(=NCCc1c[nH]c2ccccc12)NS(=O)(=O)c1cc(F)ccc1F | – | -1.23%
5 | COc1ccc(C(=O)O)cc1S(=O)(=O)Nc1cc(C(F)(F)F)ccc1N1CCOCC1 | – | -18.6%
6 | O=S(=O)(Nc1cc(C(F)(F)F)ccc1N1CCCCC1)c1ccc(C(F)(F)F)cc1 | – | -23.7%
7 | CC(=O)N1CCN(C(=O)C2(NC(=O)Nc3ccc(C)cc3)CC2)CC1 | – | -14.1%
8 | O=S(=O)(O)c1ccc(N2N=C(c3ccccc3)CC2c2ccccc2)cc1 (stereo unspecified) | – | -2.2%
9 | CC(=O)N1CCN(C(=O)C2(NC(=O)Nc3ccc(C(C)C)cc3)CCCC2)CC1 | – | -7.13%
10 | CC(=O)N1CCN(C(=O)C2(NC(=O)Nc3ccccc3F)CCCCC2)CC1 | inactive | –
11 | O=S(=O)(Nc1cc(C(F)(F)F)ccc1N1CCCCC1)c1cc(Cl)cc(Cl)c1 | – | -32.2%
12 | CC(=O)N1CCN(C(=O)C2(NC(=O)Nc3cccc(C(F)(F)F)c3)CCCCC2)CC1 | – | 1.59%
13 | COc1ccc(C(=O)Nc2ccccc2N2CCCCC2)cc1S(=O)(=O)O | – | 0.182%
14 | CC(=O)N1CCN(C(=O)C2(NC(=O)Nc3ccccc3)CCCC2)CC1 | – | -6.72%
15 | O=[N+]([O-])c1cccc(S(=O)(=O)Nc2cc(C(F)(F)F)ccc2N2CCCCC2)c1 | – | -15.1%
16 | Cc1ccc(NC(=O)NC2(C(=O)N3CCOCC3)CCCCC2)cc1 | – | -4.37%
17 | CC(=O)N1CCN(C(=O)C2CCCN2C(=O)Nc2ccc(C)cc2)CC1 (stereo unspecified) | – | -7.47%
18 | CC(=O)N1CCN(C(=O)C2(NC(=O)NC(C)(C)C)CCCCC2)CC1 | – | -7.42%
19 | COc1ccc(C(=O)O)cc1S(=O)(=O)Nc1cc(C(F)(F)F)ccc1N(C)C | – | -9.63%
20 | O=S(=O)(Nc1cc(C(F)(F)F)ccc1N1CCCCC1)c1ccc(F)cc1 | – | -15.4%
21 | CC(=O)N1CCN(C(=O)C2(NC(=O)Nc3ccccc3C(F)(F)F)CCCCC2)CC1 | – | -1.43%
22 | CC(=O)N1CCN(C(=O)C2(NC(=O)Nc3ccc(C(F)(F)F)cc3)CCCCC2)CC1 | – | -16%
23 | COc1ccc(C(=O)Nc2cc(C(F)(F)F)ccc2N2CCCC2)cc1S(=O)(=O)O | – | -14.3%
24 | COc1ccc(C(=O)O)cc1S(=O)(=O)Nc1ccc(N2CCCCC2)cc1C(F)(F)F | – | -6.22%
25 | O=C(Nc1cc(C(F)(F)F)ccc1N1CCCCC1)c1ccc(S(=O)(=O)O)cc1 | – | 3.15%
26 | COc1ccc(C(=O)Nc2cc(C(F)(F)F)ccc2N2CCOCC2)cc1S(=O)(=O)O | – | -6.57%
